{"source": "PubChem BioAssay", "note": "Entries with a potency or affinity are not part of this list. Active and inactive are the calls of the source. The rule behind the calls is not given here."}
{"biological_target": "Melanocortin receptor 4 (Homo sapiens) (UniProt P32245)", "assay": "blockade of melanocortin 4 receptor signaling – cell-based, plate reader, cherry pick, counter-screen for LGR2 antagonist project, dose response (AID 743444)", "conditions": "MC4R-expressing cells, antagonist mode; series mostly up to 35 µM; activity change, negative = inhibition: at the top concentration"}
{"compound": "O=C(c1ccc2c(c1)OCCO2)C1CCN(S(=O)(=O)c2ccc(F)cc2)CC1", "activity change, negative = inhibition": "68.4% (inactive)"}
{"compound": "COc1ccccc1N1CCN(C(=O)c2sc3nc(-c4ccc(F)cc4)cn3c2C)CC1", "activity change, negative = inhibition": "-16.4% (inactive)"}
{"compound": "O=C(Nc1ccc(N2CCN(C(=O)c3ccccc3)CC2)cc1)c1cc2ccccc2o1", "activity change, negative = inhibition": "-16.1% (inactive)"}
{"compound": "C[C@@H]1CN([C@H](C)CO)C(=O)Cc2cc(NC(=O)CCC(F)(F)F)ccc2O[C@@H]1CN(C)CC1CCCCC1", "activity change, negative = inhibition": "3.39% (inactive)"}
{"compound": "C[C@H]1CCCCO[C@@H](CN(C)C(=O)Nc2ccc(C(F)(F)F)cc2)[C@@H](C)CN([C@@H](C)CO)C(=O)c2cc(NC(=O)CCC(F)(F)F)ccc2O1", "activity change, negative = inhibition": "-21.9% (inactive)"}
{"compound": "CCOC(=O)c1c(C)n(C)c2ccc(OCC(O)CNCCc3ccccc3)cc12", "note": "(stereo not given)", "activity change, negative = inhibition": "83.6% (inactive)"}
{"compound": "O=[N+]([O-])c1cc(S(=O)(=O)N2CCCCCC2)ccc1Cl", "activity change, negative = inhibition": "46.7% (inactive)"}
{"compound": "Cc1ccc2nc(C(F)(F)F)c(C#N)c(N)c2c1", "activity change, negative = inhibition": "-23.5% (inactive)"}
{"compound": "CC(C)N(C(=O)COC(=O)c1ccccc1C(=O)c1ccc(Cl)c([N+](=O)[O-])c1)C(C)C", "activity change, negative = inhibition": "94.9% (inactive)"}
{"compound": "N#C[C@@H]1[C@H](c2ccc(C#Cc3cccc(F)c3)cc2)[C@@H](CO)N1C(=O)C1CC1", "activity change, negative = inhibition": "-26.4% (inactive)"}
{"compound": "Cn1c(=O)c2cc(NC(=O)NCc3ccccc3)ccc2n1C/C=C/c1ccccc1", "activity change, negative = inhibition": "-16.3% (inactive)"}
{"compound": "CC(C)(C)c1ccc(Cn2c(=O)cnc3ccccc32)cc1", "activity change, negative = inhibition": "112% (inactive)"}
{"compound": "O=C(Cn1ncc(Cl)c(Cl)c1=O)N1CCOCC1", "activity change, negative = inhibition": "12.2% (inactive)"}
{"compound": "CC(=O)c1ccc(Nc2cc(C)nc3c(C)cc(C)cc23)cc1", "activity change, negative = inhibition": "33.5% (inactive)"}
{"compound": "COc1ccc2cc(C#N)c(Nc3cccc(F)c3)nc2c1", "activity change, negative = inhibition": "81.7% (inactive)"}
{"compound": "COc1ccc(-c2cc(C(F)(F)F)nc(S(=O)(=O)CCCC(=O)Nc3cccc(O)c3)n2)cc1OC", "activity change, negative = inhibition": "84.3% [at 16 µM] (inactive)"}
{"compound": "CCOCCCn1c(SCc2nc3ccccc3s2)nc2ccccc2c1=O", "activity change, negative = inhibition": "9.56% (inactive)"}
{"compound": "CCCCn1nnnc1C(c1cc2ccccc2o1)N1CCN(c2ccncc2)CC1", "note": "(stereo not given)", "activity change, negative = inhibition": "-24.1% (inactive)"}
{"compound": "CCCCOc1cc(NCc2ccccc2)c2ncn(C(C)C)c2c1", "activity change, negative = inhibition": "71.4% (inactive)"}
{"compound": "COc1cc(/C=N/Nc2nc(C)nc3c2cnn3-c2ccccc2)ccc1O", "activity change, negative = inhibition": "25.4% (inactive)"}
{"compound": "Cc1ccc(NC(=O)c2ncn(CC(=O)N3CCN(c4ccccn4)CC3)n2)cc1C", "activity change, negative = inhibition": "43.8% (inactive)"}
{"compound": "O=C(C[C@@H]1C[C@H]2c3cc(NC(=O)c4ccc5c(c4)OCO5)ccc3O[C@H]2[C@@H](CO)O1)NCc1ccc(Oc2ccccc2)cc1", "activity change, negative = inhibition": "8.8% [at 16 µM] (inactive)"}
{"compound": "Oc1ccc(-c2csc(-c3cccnc3)n2)c(O)c1", "activity change, negative = inhibition": "18.2% (inactive)"}
{"compound": "CC(C)(C)c1nc2ccc(Cl)cn2c1CC1CCCCC1", "activity change, negative = inhibition": "-36.7% (inactive)"}
{"compound": "COc1cc(NC2CCCCC2O)c2nc(-c3ccc(Cl)cc3)ccc2c1", "note": "(stereo not given)", "activity change, negative = inhibition": "70.1% (inactive)"}
{"compound": "COc1ccc(S(=O)(=O)N2CCOCC2)cc1NC(=O)COc1ccc(C)cc1", "activity change, negative = inhibition": "102% (inactive)"}
{"compound": "COc1ccc(CCNC(=O)C2CCN(S(=O)(=O)c3ccc(Cl)cc3)CC2)cc1OC", "activity change, negative = inhibition": "48.3% (inactive)"}
{"compound": "CC(C)OC(=O)c1ccc(NCc2cc(O)ccc2O)cc1Cl", "activity change, negative = inhibition": "36.8% (inactive)"}
{"compound": "O=C(CSc1nc2ccccc2[nH]1)Nc1nc(-c2cccc(Br)c2)cs1", "activity change, negative = inhibition": "29.1% (inactive)"}
{"compound": "CNCc1ccccc1Sc1ccc(O)c(O)c1", "activity change, negative = inhibition": "2.7% (inactive)"}
{"compound": "CCOc1cc(/C=C/C(=O)Nc2ccc(C(=O)NCCN(CC)CC)cc2)ccc1OCC(C)C", "activity change, negative = inhibition": "-2.18% (inactive)"}
{"compound": "CCOc1cccc2sc(Nc3nc4ccc(NC(C)=O)cc4s3)nc12", "activity change, negative = inhibition": "63.6% (inactive)"}
{"compound": "Cc1cccc(Cn2ncc(Cl)c(Cl)c2=O)c1", "activity change, negative = inhibition": "44.8% (inactive)"}
{"compound": "Cc1ccc(S(=O)(=O)Nc2ccc3c(c2)C(=O)N([C@H](C)CO)C[C@@H](C)[C@H](CN(C)S(=O)(=O)c2cccs2)OCCCC[C@@H](C)O3)cc1", "activity change, negative = inhibition": "-10.1% (inactive)"}
{"compound": "COc1ccc(C(=O)CC(Sc2ccccc2N)c2ccc(OC)cc2)cc1", "note": "(stereo not given)", "activity change, negative = inhibition": "-30.1% (inactive)"}
{"compound": "COc1ccccc1CN(C)C[C@@H]1OCc2cnnn2CCCC(=O)N([C@H](C)CO)C[C@H]1C", "activity change, negative = inhibition": "36.4% (inactive)"}
{"compound": "COC(=O)c1ccc(Nc2cc(C)nc3ccc(C)cc23)cc1", "activity change, negative = inhibition": "46.1% (inactive)"}
{"compound": "O=C(c1ccc(CSc2nc3ccncc3[nH]2)cc1)N1CCN(c2cccc(Cl)c2)CC1", "activity change, negative = inhibition": "42.7% (inactive)"}
{"compound": "CC(C)c1ccc2c(c1)C(N1CCNCC1)Cc1ccc(F)cc1S2", "note": "(stereo not given)", "activity change, negative = inhibition": "21.3% (inactive)"}
{"compound": "c1ccc(COc2cccc(-c3cc4nc(NCCCn5ccnc5)ccn4n3)c2)cc1", "activity change, negative = inhibition": "-3.54% (inactive)"}
